Measurements as given in the supplement of paper PMC9262897, “Low-cost anti-mycobacterial drug discovery using engineered E. coli” (Nature Communications, 2022).
Counter-ions that a name gives are not always drawn. ± gives the standard deviation of the averaged measurements.

Tests used:
Assay in all cases: growth (OD600 after 10 h); higher = more growth (less inhibition)
[1] = system: E. coli TESEC Alr+ wild-type control; details: compound 0.1 mM; raw OD600 reference: median of DMSO wells 0.241, cell-free background 0.041
Description: (§1)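 TESEC Mtb Alr E. coli, or the Alr+ wild-type control, in 384-well plates with Prestwick library compounds at 0.1 mM and 1% DMSO, across arabinose induction levels of 1E3 to 1E7 nM. Growth is read as OD600 after 10 h at 37 °C in triplicate biological replicates.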

[2] = system: E. coli TESEC Mtb Alr; details: compound 0.1 mM
Description: as §1

[3] = system: E. coli TESEC Mtb Asd; details: compound 0.1 mM
Description: (§2)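 TESEC E. coli strains in which the native enzyme is deleted and replaced by arabinose-inducible Mtb Asd, DapB, CysH or TrpD, each grown in its selective medium. Strains were screened against the Prestwick library at 0.1 mM and 1% DMSO in 384-well format at low and high arabinose induction. Growth is read as OD600 after 10 h in triplicate.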

[4] = system: E. coli TESEC Mtb DapB; details: compound 0.1 mM
Description: as §2

[5] = system: E. coli TESEC Alr+ wild-type control; details: compound 0.1 mM; raw OD600 reference: median of DMSO wells 0.49, cell-free background 0.052
Description: (§3)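 TESEC Mtb Alr E. coli (ΔaraC ΔtolC ΔentC Δalr ΔdadX, arabinose-inducible Mtb Alr) or the Alr+ wild-type control strain, grown in defined M9-fructose medium without D-alanine in 96-well plates with Prestwick library compounds at 0.1 mM and 1% DMSO. Low Alr induction is 0.1 µM arabinose and high induction is 10 mM arabinose.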

[6] = system: E. coli TESEC Mtb Alr; details: compound 0.1 mM; remark: listed apart in the source
Description: as §3

[7] = arabinose 1000 nM, raw OD600 reference: median of DMSO wells 0.294, cell-free background 0.041
[8] = arabinose 10000 nM, raw OD600 reference: median of DMSO wells 0.264, cell-free background 0.041
[9] = arabinose 100000 nM, raw OD600 reference: median of DMSO wells 0.201, cell-free background 0.041
[10] = arabinose 1000000 nM, raw OD600 reference: median of DMSO wells 0.193, cell-free background 0.041
[11] = arabinose 10000000 nM, raw OD600 reference: median of DMSO wells 0.146, cell-free background 0.041
[12] = arabinose induction (level): High, raw OD600 reference: median of DMSO wells 0.331, cell-free background 0.041
[13] = arabinose induction (level): Low, raw OD600 reference: median of DMSO wells 0.417, cell-free background 0.041
[14] = arabinose induction (level): High, raw OD600 reference: median of DMSO wells […], cell-free background 0.041
[15] = arabinose induction (level): Low, raw OD600 reference: median of DMSO wells 0.227, cell-free background 0.041
[16] = arabinose 100 nM, raw OD600 reference: median of DMSO wells 0.413, cell-free background 0.052
[17] = arabinose 10000000 nM, raw OD600 reference: median of DMSO wells […], cell-free background 0.052

Compound | growth [1] | growth [2, 7] | growth [2, 8] | growth [2, 9] | growth [2, 10] | growth [2, 11] | growth [3, 12] | growth [3, 13] | growth [4, 14] | growth [4, 15] | growth [5] | growth [6, 16] | growth [6, 17]
COc1ccc(C(Cl)=C(c2ccc(OC)cc2)c2ccc(OC)cc2)cc1 [Chlorotrianisene] | 0.242 ± 0.0055 | 0.306 ± 0.018 | 0.2565 ± 0.0023 | 0.189 ± 0.013 | 0.208 ± 0.013 | 0.168 ± 0.049 | 0.281 ± 0.037 | 0.264 ± 0.019 | 0.232 ± 0.016 | 0.267 ± 0.0015 | 0.469 ± 0.025 | 0.443 ± 0.02 | 0.407 ± 0.019
CC(C)NCC(O)c1ccc(NS(C)(=O)=O)cc1 (configuration not stated) [Sotalol hydrochloride] | 0.163 ± 0.0095 | 0.206 ± 0.0064 | 0.254 ± 0.0096 | 0.173 ± 0.025 | 0.138 ± 0.0027 | 0.142 ± 0.0089 | 0.242 ± 0.084 | 0.377 ± 0.056 | 0.181 ± 0.016 | 0.221 ± 0.016 | 0.433 ± 0.0053 | 0.402 ± 0.012 | 0.359 ± 0.025
Nc1ccc(/N=N/c2ccccc2)c(N)n1 [Phenazopyridine hydrochloride] | 0.152 ± 0.0064 | 0.172 ± 0.0075 | 0.251 ± 0.0051 | 0.144 ± 0.0084 | 0.184 ± 0.0075 | 0.16 ± 0.009 | 0.255 ± 0.039 | 0.22 ± 0.016 | 0.196 ± 0.01 | 0.189 ± 0.022 | 0.405 ± 0.014 | 0.414 ± 0.0063 | 0.301 ± 0.021
CC[C@H]1OC(=O)[C@H](C)[C@@H](O[C@H]2C[C@@](C)(OC)[C@@H](O)[C@H](C)O2)[C@H](C)[C@@H](O[C@@H]2O[C@H](C)C[C@H](N(C)C)[C@H]2O)[C@](C)(O)C[C@@H](C)/C(=N\OCOCCOC)[C@H](C)[C@@H](O)[C@]1(C)O [Roxithromycin] | 0.0423 ± 0.0011 | 0.0412 ± 0.00062 | 0.04067 ± 0.00015 | 0.0421 ± 0.0001 | 0.04023 ± 0.00015 | 0.0439 ± 0.002 | 0.0582 ± 0.0066 | 0.205 ± 0.25 | 0.0507 ± 0.0027 | 0.0505 ± 0.00097 | 0.05257 ± 0.00029 | 0.0564 ± 0.0015 | 0.0513 ± 0.00036
NC(=O)N/N=C/c1ccc([N+](=O)[O-])o1 [Nitrofural] | 0.044 ± 0.00072 | 0.0426 ± 0.00078 | 0.04193 ± 0.00015 | 0.044 ± 0.0018 | 0.042 ± 0.00045 | 0.0427 ± 0.00084 | 0.0898 ± 0.0054 | 0.0756 ± 0.0054 | 0.11 ± 0.0086 | 0.145 ± 0.016 | 0.0529 ± 0.0016 | 0.0532 ± 0.0056 | 0.0522 ± 0.00076
CCN(CC)C(=O)c1ccc(O)c(OC)c1 [Ethamivan] | 0.24 ± 0.0033 | 0.295 ± 0.0045 | 0.249 ± 0.0036 | 0.232 ± 0.013 | 0.181 ± 0.0058 | 0.138 ± 0.0057 | 0.388 ± 0.079 | 0.397 ± 0.041 | 0.196 ± 0.0081 | 0.2251 ± 0.0019 | 0.543 ± 0.12 | 0.406 ± 0.013 | 0.356 ± 0.02
CC(=O)Nc1nnc(S(N)(=O)=O)s1 [Acetazolamide] | 0.249 ± 0.017 | 0.293 ± 0.023 | 0.253 ± 0.0037 | 0.234 ± 0.0084 | 0.166 ± 0.0058 | 0.141 ± 0.006 | 0.361 ± 0.014 | 0.394 ± 0.051 | 0.211 ± 0.015 | 0.253 ± 0.077 | 0.436 ± 0.042 | 0.408 ± 0.011 | 0.317 ± 0.05
C[N+]1(C)CCC(=C(c2ccccc2)c2ccccc2)CC1 [Diphemanil methylsulfate] | 0.206 ± 0.0076 | 0.289 ± 0.01 | 0.255 ± 0.01 | 0.197 ± 0.013 | 0.16 ± 0.014 | 0.153 ± 0.0035 | 0.203 ± 0.027 | 0.352 ± 0.065 | 0.187 ± 0.015 | 0.25 ± 0.028 | 0.4312 ± 0.0036 | 0.4115 ± 0.0028 | 0.36 ± 0.015
Cc1c(Cl)cccc1Nc1ncccc1C(=O)O [Clonixin Lysinate] | 0.181 ± 0.0096 | 0.207 ± 0.0063 | 0.155 ± 0.0017 | 0.173 ± 0.0047 | 0.0952 ± 0.0017 | 0.15 ± 0.0047 | 0.19 ± 0.011 | 0.17 ± 0.0079 | 0.175 ± 0.019 | 0.207 ± 0.035 | 0.334 ± 0.0083 | 0.283 ± 0.023 | 0.173 ± 0.026
